90 molecules from ChEMBL document CHEMBL3988442, “University of Dundee, Small-Polar-MMV Screening Library” (2021) can be followed below.

The structures appear in SMILES notation. The whole screen tested about 69,000 compounds, of which about 950 (1.4%) showed an effect of 50% or more. This is one part of a sample in which strong results are shown more often than they occur.

The assay deals with Mycobacterium tuberculosis. The assay is described as follows: Cornell M. t heat shock assay. Note: in the data most compounds retested in dose-response had high values. Type of assay: functional, organism-based. The arrangement: dose or concentration left out as unconfirmed.
For the molecule `O=C(NCCc1c[nH]c2ccccc12)C1CCC(Cn2cnnn2)CC1` (stereo not given), the “Percent Effect” value is recorded as 2.28%.
`Fc1ccc(F)c(CN2CCC(c3n[nH]c4ncccc34)CC2)c1.O=C(O)CC(O)(CC(=O)O)C(=O)O`: the “Percent Effect” value is reported as -14.52%.
As for `CCc1cc(N2CCC(NC(=O)CCC3CCCO3)CC2)ncn1` (stereo not given), the figure is -18.51%; as for `N#Cc1cccc(CN2CC[C@@H]3[C@@H]2CC(=O)N3CCN2CCCC2)c1.O=C(O)C(F)(F)F.O=C(O)C(F)(F)F`, -3.152%.
As for `CNC(=O)CN1CC[C@H]2CN(C(=O)c3cc[nH]n3)C[C@H]2C1.O=C(O)C(F)(F)F`, the figure is 6.516%.
As for `Cn1ccnc1-c1nc(N2CCCCC2)ncc1-c1ccccc1F`, the figure is -0.09407%; as for `Cc1cc(-c2cnn(CCNC(=O)c3cc[nH]n3)c2C2CC2)on1`, 53.69%.
`O=C(NCc1ccccn1)[C@@]12CCO[C@@H]1CCN(C1CCCC1)C2.O=C(O)C(F)(F)F.O=C(O)C(F)(F)F`: the “Percent Effect” value is 40.27%.
Take `COCCN1C(=O)CC(N2CCN(c3ccccc3)CC2)C1=O` (stereo not given): the “Percent Effect” value worked out at 12.72%.
In the case of `Cc1ccc(C(=O)N2[C@@H]3CC[C@H]2CN(C)C(=O)C3)c(=O)[nH]1` it was -6.73%; in that of `CC(C)NC(=O)N1CC[C@H]2[C@H]1CCN2c1ncccn1.O=C(O)C(F)(F)F`, -6.623%; in that of `CS(=O)(=O)Cc1ccc(Cl)cc1NCc1cccc(F)c1F`, 57.79%.
Consider `O=C(O)C1(Oc2cccc(F)c2)CCN(C2CCOCC2)CC1`, for which the “Percent Effect” value amounted to 1.505%.
On to `COCCN1CCC2(COCCN(Cc3ccc4c(c3)OCO4)C2)C1.O=C(O)C(F)(F)F.O=C(O)C(F)(F)F` (stereo not given), for which the “Percent Effect” value is -9.9%.
For `Cc1ccc(CN(CCCn2ccnc2)Cc2[nH]cnc2C)s1.O=C(O)CC(O)(CC(=O)O)C(=O)O`, the “Percent Effect” value is -16.97%.
In the case of `Cc1cc(NCc2cccnc2)n2nc(C)cc2n1` it was 1.456%.
In the case of `Cc1ccc(C(=O)N2Cc3c(CN(C)C)nn(C)c3C2)cc1C.O=C(O)C(F)(F)F` it was -17.18%; in that of `O=S(=O)(CCN1CCOC(Cn2cccn2)C1)C(F)(F)F` (stereo not given), 103.2%; in that of `COCCCNC(=O)Cn1c(-c2cccc(Cl)c2)nc(C)cc1=O`, 10.79%.
In the case of `Cc1cc(NC(=O)C(C)C)n(-c2nc(C)c(C)c(=O)[nH]2)n1` it was 104.4%; in that of `Cc1ccc(C(=O)Nc2cn[nH]c2)cc1F`, -0.1311%; in that of `Cc1cccnc1CN(C)C(C(=O)O)c1ccc(C(C)(C)C#N)cc1` (stereo not given), 35.15%.
In the case of `O=S(=O)(C/C=C/c1ccccc1)Cc1nc(C2CC2)no1`, the “Percent Effect” value is reported as 19.84%.
In the case of `O=C(CCc1ccccc1)NCC1CCN(Cc2ccsc2)CC1` it was -20.67%.
In the case of `CN(C)c1ncc(-c2cc(C(=O)NCCO)n(CC3CC3)c2)cn1.O=C(O)C(F)(F)F` it was -4.821%; in that of `CCOCCCn1c(NC(=O)c2scnc2C)nc2ccccc21`, 84.26%.
As for `O=C(O)C(F)(F)F.O=C1COC2(CCN(S(=O)(=O)C3CC3)CC2)CN1c1cccnc1`, the figure is -24.7%.
As for `Fc1cccc(CN2CCC(c3noc(-c4cnccn4)n3)CC2)c1F`, the “Percent Effect” value is -19.36%.
As for `Cc1cc(NCCSc2nccn2C)n2nc(C)c(C)c2n1`, the figure is 72.35%; as for `Cc1cnn(CC2CCCN2Cc2noc(C)n2)c1` (stereo not given), -1.003%.
As for `O=C(O)C(F)(F)F.O=C1CC[C@]2(CC[C@@H](NC(=O)NCc3cccnc3)CC2)N1`, the figure is 2.106%; as for `Cc1cc(=O)n(CC(=O)Nc2ccc(Cl)cc2)nc1C`, -4.62%.
Regarding `O=C(O)C(F)(F)F.O=C(O)C(F)(F)F.O=C(O)C(F)(F)F.c1cc(CN2C[C@@H]3OCCN(CC4CCCO4)[C@@H]3C2)ccn1` (stereo not given in full), the “Percent Effect” value is -18.75%.
As for `Cn1ncc(Cl)c1C(=O)N1CCC(c2nnsc2S(C)(=O)=O)CC1`, the figure is -21.53%; as for `CC(=O)N1C(CN2CCCC2)C[C@@H]2CN(C(=O)c3ccoc3)CC[C@@H]21.O=C(O)C(F)(F)F` (stereo not given in full), -8.828%; as for `CC(Cn1cccn1)NC(=O)Nc1ccc(F)cc1` (stereo not given), 97.32%.
In the case of `CCN(CC)c1ccc2ccc(C(=O)N3CCCCO3)cn12.O=C(O)C(F)(F)F` it was 56.41%; in that of `O=c1[nH]c(N2CCCCC2)nc2c1CCN(Cc1cccnc1)C2`, -9.833%; in that of `CC(C)OCCCN(Cc1cnn(C)c1)Cc1ccccn1.O=C(O)CC(O)(CC(=O)O)C(=O)O`, -10.12%.
In the case of `Cc1ccc(CNc2ccccc2-n2ccc(C)n2)nc1` it was 73.74%; in that of `CS(=O)(=O)N[C@H]1CCO[C@]2(CCN(C(=O)c3ccccn3)C2)C1.O=C(O)C(F)(F)F`, 72.36%.
`CNc1cncc(C2CCCN2Cc2ccn(C)n2)n1` (stereo not given): the “Percent Effect” value is reported as -19.6%.
As for `COCc1ncn2c1CN(C(=O)c1ccc3ccccc3n1)CC2.O=C(O)C(F)(F)F`, the figure is -56.59%; as for `C[C@@H]1CN(C(=O)c2ccc[nH]2)C[C@]12CCN(CCN1CCCC1)C2=O.O=C(O)C(F)(F)F`, 22.28%; as for `O=C(Cc1ccncc1)N1CCC2(CC1)CC(c1ccccc1)CO2.O=C(O)C(F)(F)F` (stereo not given), 53.05%.
Turning to `COCCNc1nc(C)nc2c1CCN(C[C@H]1CC[C@@H](N)CC1)CC2`, the “Percent Effect” value came to -33.02%.
As for `COc1c(C)cnc(CNCC(C)C)c1C`, the figure is -4.994%; as for `CCc1cc(=O)[nH]c(SCc2ccccn2)n1`, 70.99%.
Turning to `COc1ccc(C)cc1CNC(=O)C1=NN(c2ccccc2)C(=O)CN1`, the “Percent Effect” value is 30.82%.
As for `COC1CCN(C(=O)CC2CCCC2)CC(=O)N(C)c2ccccc21` (stereo not given), the figure is 27.7%.
In the case of `COCCN1CCC2(C1)c1ccccc1S(=O)(=O)N2C.O=C(O)C(F)(F)F` (stereo not given) it was 24.71%; in that of `Cc1ccc(N2CCC(c3[nH]ncc3Cc3ccccc3)CC2)nn1`, 102.6%.
`Cc1nc(CN2C[C@@H]3CN(C(=O)c4ccnnc4)C[C@@H]3C2=O)cs1.O=C(O)C(F)(F)F`: the “Percent Effect” value was 0.6336%.
As for `Cl.Cl.c1ccc(COC[C@@H]2CCC[C@@]23CNCCO3)nc1`, the figure is 33.86%; as for `COCC(=O)NCc1cc(=O)n2c(n1)CN(CC1CCOC1)CCC2.O=C(O)C(F)(F)F` (stereo not given), -14.54%; as for `COCCCNC(=O)CN(C)C(=O)c1ccccc1O`, -10.97%.
For `Cc1nc(C2CCCN2Cc2cc(Cl)c3c(c2)OCCCO3)no1` (stereo not given), the “Percent Effect” value is 45.55%.
As for `Cn1cc(CN2CCC[C@]3(C[C@@H](Oc4ccccn4)CO3)C2)cn1.O=C(O)C(F)(F)F.O=C(O)C(F)(F)F`, the figure is 27.52%; as for `CCOc1ccc2nc(CN3CCC(CNC(C)=O)C3)ccc2c1` (stereo not given), 3.715%; as for `O=C(O)C(F)(F)F.O=C(O)C(F)(F)F.O=C(O)C(F)(F)F.c1cnc(NC[C@H]2OC[C@@H]3CCN(Cc4nccs4)C[C@@H]32)nc1`, -22.37%.
Take `Cc1ccoc1C(=O)N1C[C@H](OCc2cccnc2)[C@H]2OCCC[C@H]21.O=C(O)C(F)(F)F`: the “Percent Effect” value was -24.06%.
In the case of `Cc1ccc(C(=O)N2C[C@@H]3OCCN(CCN4CCCC4)[C@@H]3C2)cn1.O=C(O)C(F)(F)F` it was 8.47%; in that of `O=C(O)C(F)(F)F.O=C1C[C@H]2[C@@H](CCN2C(=O)Cc2cccs2)N1Cc1cccnc1`, -27.42%; in that of `Cc1cccc(CN2CCO[C@H]3[C@@H](OCc4ccncc4)CC[C@@H]32)n1.O=C(O)C(F)(F)F.O=C(O)C(F)(F)F.O=C(O)C(F)(F)F`, -9.598%.
In the case of `COc1cccc(Cn2c(C3CCNCC3)cc3cccnc32)c1.Cl` it was 0.437%.
In the case of `Cc1oc(-c2ccccc2)nc1C(=O)NC1=NCCS1` it was 105.4%; in that of `CC(C)c1cc(NCC(O)c2ccc(F)cc2)n2nccc2n1` (stereo not given), 13.68%.
`O=C1C[C@H]2CC[C@@H](CN1)N2C1CCSCC1`: the “Percent Effect” value worked out at 14.33%.
Take `c1cncc(-c2nc3c(c(NCC4(c5ccncc5)CC4)n2)CCC3)c1`: the “Percent Effect” value is recorded as -38.69%.
Regarding `Cc1ccc(N2Cc3cnn(C)c3C(COCC3CC3)C2)nn1.O=C(O)C(F)(F)F.O=C(O)C(F)(F)F` (stereo not given), the “Percent Effect” value is listed as 49.24%.
As for `Cc1ccc(NC(=O)C(C)N2CCCN(c3nccs3)CC2)c(C)c1` (stereo not given), the figure is 58.85%; as for `Cc1ccc(C2CCCN2S(=O)(=O)N(C)CCc2ccccn2)o1` (stereo not given), 69.2%.
As to `Oc1cc(C2CCCCN2Cc2ccsc2)nc(-c2ccncc2)n1` (stereo not given), the “Percent Effect” value worked out at -9.132%.
As for `CCc1noc(CNCC2CCCN2c2cccnn2)n1` (stereo not given), the figure is 11.99%; as for `CCCNC(c1cccnc1)c1ccc(F)c(C)c1.Cl.Cl` (stereo not given), -18.54%; as for `Cl.Cl.c1ccc(OC[C@@H]2CCC[C@@]23CNCCO3)nc1`, -6.285%.
In the case of `Cc1nccc(NCc2cncc3c2CCN(CCN(C)C)C3)n1` it was 3.393%.
`Cc1cc(N2CCN(Cc3ccnn3C)CC2)cc(C2CCCN2)n1.Cl` (stereo not given): the “Percent Effect” value worked out at -17.02%.
As for `Cc1cc(C)n(CC2CCCN2CCS(=O)(=O)c2ccccc2)n1` (stereo not given), the figure is 25.73%.
In the case of `CC(C)N1CCN(c2ccc3ccc(C(=O)NC4CCCC4)cn23)CC1.O=C(O)C(F)(F)F`, the “Percent Effect” value was 67.57%.
In the case of `COc1ccc(CN2CCC3(CC2)CCN(CCN(C)C)C3=O)cc1.O=C(O)C(F)(F)F.O=C(O)C(F)(F)F` it was -10.28%; in that of `O=C(C1CCCCO1)N1CCc2ncnc(NCc3ccon3)c2CC1` (stereo not given), 17.45%.
On to `CCc1nc2ccccc2c(=O)n1CC1(O)CCNCC1.Cl`, for which the “Percent Effect” value is on record as -1.704%.
In the case of `CC(C)COC[C@@H]1CC[C@H]2[C@H](CCN2C(=O)c2ccncc2F)O1.O=C(O)C(F)(F)F` it was -34.7%; in that of `Cn1cc(-c2csc(N3CCSCC3)n2)cn1`, 7.511%.
In the case of `CCc1ccccc1-n1cc(O)c(C(=O)N2CCCCC2)n1` it was 56%.
As for `Cc1cc(NC2CCN(Cc3ccccn3)CC2)n2nc(C)c(C)c2n1`, the figure is 3.704%; as for `CSc1ccc(C(=O)N2CC(=O)N(Cc3cccs3)CC(O)C2)cc1` (stereo not given), 29.81%; as for `CCc1ccc(CN2CC[C@H]3[C@H]2CC(=O)N3Cc2cccc(C)n2)o1.O=C(O)C(F)(F)F.O=C(O)C(F)(F)F`, -1.259%.
With `CC(=O)N1CCCC1c1nnn2cc(-c3ccncc3)ccc12.O=C(O)C(F)(F)F` (stereo not given), the “Percent Effect” value is recorded as 8.291%.
